Measured values reported in the supplement of paper PMC8728848.
The entries come from a sample that favours the strongest signals as a whole.

What was measured:
Assay in all cases: glycan array binding signal (z-score within array); higher = stronger binding
Conditions in all cases: glycan notation: IUPAC condensed, linker removed
Fuc(a1-2)Gal = biological target: Fuc(a1-2)Gal
Method in brief: (§1)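 The binding signal is a Z-score computed within each array. Data were drawn from 3228 arrays in the Consortium for Functional Glycomics database, restricted to those with a known protein sequence. Scores were averaged over arrays of the same protein sequence at different concentrations or buffers, and over linkers, and negative values can be taken as non-binding.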

[1] = biological target: Fuc(a1-2)Gal(b1-3)GalNAc(a1-3)[Fuc(a1-2)]Gal(b1-4)GlcNAc
Method in brief: as §1

[2] = biological target: Fuc(a1-2)Gal(b1-3)[Fuc(a1-4)]GlcNAc(b1-3)[Gal(b1-4)GlcNAc(b1-6)]Gal(b1-4)Glc
Method in brief: as §1

[3] = biological target: Fuc(a1-2)Gal(b1-4)GlcNAc(b1-2)Man(a1-3)[Fuc(a1-2)Gal(b1-4)GlcNAc(b1-2)Man(a1-6)]Man(b1-4)GlcNAc(b1-4)[Fuc(a1-6)]GlcNAc
Method in brief: as §1

[4] = biological target: Fuc(a1-2)Gal(b1-4)GlcNAc(b1-3)[Fuc(a1-3)[Gal(b1-4)]GlcNAc(b1-6)]Gal(b1-4)Glc
Method in brief: as §1

[5] = biological target: Fuc(a1-2)Gal(b1-4)GlcNAc(b1-6)GalNAc
Method in brief: as §1

[6] = biological target: Fuc(a1-2)Gal(b1-4)[Fuc(a1-3)]GlcNAc(b1-2)Man(a1-3)[Fuc(a1-2)Gal(b1-4)[Fuc(a1-3)]GlcNAc(b1-2)Man(a1-6)]Man(b1-4)GlcNAc(b1-4)[Fuc(a1-6)]GlcNAc
Method in brief: as §1

[7] = biological target: Fuc(a1-2)[Gal(a1-3)]Gal(b1-3)GlcNAc(b1-2)Man(a1-3)[Fuc(a1-2)[Gal(a1-3)]Gal(b1-3)GlcNAc(b1-2)Man(a1-6)]Man(b1-4)GlcNAc(b1-4)GlcNAc
Method in brief: as §1

[8] = biological target: Fuc(a1-2)[Gal(a1-3)]Gal(b1-3)GlcNAc(b1-6)GalNAc
Method in brief: as §1

[9] = biological target: Fuc(a1-2)[Gal(a1-3)]Gal(b1-4)GlcNAc
Method in brief: as §1

[10] = biological target: Fuc(a1-2)[GalNAc(a1-3)]Gal(b1-4)GlcNAc(b1-2)Man(a1-3)[Fuc(a1-2)[GalNAc(a1-3)]Gal(b1-4)GlcNAc(b1-2)Man(a1-6)]Man(b1-4)GlcNAc(b1-4)[Fuc(a1-6)]GlcNAc
Method in brief: as §1

[11] = biological target: Fuc(a1-2)[GalNAc(a1-3)]Gal(b1-4)[Fuc(a1-3)]GlcNAc(b1-3)GalNAc
Method in brief: as §1

[12] = biological target: Fuc(a1-3)[Gal(b1-4)]GlcNAc(b1-6)GalNAc
Method in brief: as §1

[13] = biological target: Gal(a1-3)Gal(b1-4)GlcNAc(b1-2)Man
Method in brief: as §1

[14] = biological target: Gal(b1-3)GalNAc(b1-4)Gal(b1-4)Glc
Method in brief: as §1

[15] = biological target: Gal(b1-3)[Neu5Ac(b2-6)]GalNAc
Method in brief: as §1

Gal(b1-4)GlcNAc(b1-2)Man = biological target: Gal(b1-4)GlcNAc(b1-2)Man
Method in brief: as §1

[16] = biological target: Gal(b1-4)GlcNAc(b1-2)Man(a1-3)[Gal(b1-4)GlcNAc(b1-2)Man(a1-6)]Man(b1-4)GlcNAc(b1-4)[Fuc(a1-6)]GlcNAc
Method in brief: as §1

[17] = biological target: Gal(b1-4)GlcNAc(b1-2)[Gal(b1-4)GlcNAc(b1-4)]Man(a1-3)[Gal(b1-4)GlcNAc(b1-2)[Gal(b1-4)GlcNAc(b1-6)]Man(a1-6)]Man(b1-4)GlcNAc(b1-4)GlcNAc
Method in brief: as §1

[18] = biological target: Gal(b1-4)GlcNAc(b1-2)[Gal(b1-4)GlcNAc(b1-6)]Man(a1-6)[Gal(b1-4)GlcNAc(b1-2)Man(a1-3)]Man(b1-4)GlcNAc(b1-4)[Fuc(a1-6)]GlcNAc
Method in brief: as §1

[19] = biological target: Gal(b1-4)GlcNAc(b1-3)Gal(b1-4)GlcNAc(b1-2)Man(a1-3)[Gal(b1-4)GlcNAc(b1-3)Gal(b1-4)GlcNAc(b1-2)Man(a1-6)]Man(b1-4)GlcNAc(b1-4)[Fuc(a1-6)]GlcNAc
Method in brief: as §1

[20] = biological target: Gal(b1-4)GlcNAc(b1-3)Gal(b1-4)GlcNAc(b1-2)[Gal(b1-4)GlcNAc(b1-3)Gal(b1-4)GlcNAc(b1-6)]Man(a1-6)[Gal(b1-4)GlcNAc(b1-3)Gal(b1-4)GlcNAc(b1-2)Man(a1-3)]Man(b1-4)GlcNAc(b1-4)[Fuc(a1-6)]GlcNAc
Method in brief: as §1

[21] = biological target: Gal(b1-4)GlcNAc(b1-3)Gal(b1-4)GlcNAc(b1-3)Gal(b1-4)GlcNAc(b1-2)[Gal(b1-4)GlcNAc(b1-3)Gal(b1-4)GlcNAc(b1-3)Gal(b1-4)GlcNAc(b1-6)]Man(a1-6)[Gal(b1-4)GlcNAc(b1-3)Gal(b1-4)GlcNAc(b1-3)Gal(b1-4)GlcNAc(b1-2)Man(a1-3)]Man(b1-4)GlcNAc(b1-4)[Fuc(a1-6)]GlcNAc
Method in brief: as §1

[22] = biological target: Gal(b1-4)GlcNAc(b1-3)Gal(b1-4)GlcNAc(b1-3)Gal(b1-4)GlcNAc(b1-3)Gal(b1-4)GlcNAc(b1-2)Man(a1-3)[Gal(b1-4)GlcNAc(b1-3)Gal(b1-4)GlcNAc(b1-3)Gal(b1-4)GlcNAc(b1-3)Gal(b1-4)GlcNAc(b1-2)Man(a1-6)]Man(b1-4)GlcNAc(b1-4)GlcNAc
Method in brief: as §1

[23] = biological target: Gal(b1-4)GlcNAc(b1-3)Gal(b1-4)GlcNAc(b1-3)Gal(b1-4)GlcNAc(b1-3)Gal(b1-4)GlcNAc(b1-2)[Gal(b1-4)GlcNAc(b1-3)Gal(b1-4)GlcNAc(b1-3)Gal(b1-4)GlcNAc(b1-3)Gal(b1-4)GlcNAc(b1-6)]Man(a1-6)[Gal(b1-4)GlcNAc(b1-3)Gal(b1-4)GlcNAc(b1-3)Gal(b1-4)GlcNAc(b1-3)Gal(b1-4)GlcNAc(b1-2)Man(a1-3)]Man(b1-4)GlcNAc(b1-4)[Fuc(a1-6)]GlcNAc
Method in brief: as §1

B1: ECL (Erythrina cristagalli), Q6YD91 (protein)
chain: VETISFSFSEFEPGNNDLTLQGAAIITQSGVLQLTKINQNGMPAWDSTGRTLYTKPVHIWDMTTGTVASFETRFSFSIEQPYTRPLPADGLVFFMGPTKSKPAQGYGYLGVFNNSKQDNSYQTLAVEFDTFSNPWDPPQVPHIGIDVNSIRSIKTQPFQLDNGQVANVVIKYDASSKILLAVLVYPSSGAIYTIAEIVDVKQVLPEWVDVGLSGATGAQRDAAETHDVYSWSFHASLPETND
- glycan array binding signal (z-score) (Fuc(a1-2)Gal): -0.188
- glycan array binding signal (z-score) [1]: -0.443
- glycan array binding signal (z-score) [2]: -0.094
- glycan array binding signal (z-score) [3]: -0.031
- glycan array binding signal (z-score) [4]: 0.053
- glycan array binding signal (z-score) [5]: -0.165
- glycan array binding signal (z-score) [6]: -0.185
- glycan array binding signal (z-score) [7]: -0.173
- glycan array binding signal (z-score) [8]: -0.206
- glycan array binding signal (z-score) [9]: -0.306
- glycan array binding signal (z-score) [10]: -0.274
- glycan array binding signal (z-score) [11]: 0.775
- glycan array binding signal (z-score) [12]: 0.251
- glycan array binding signal (z-score) [13]: -0.116
- glycan array binding signal (z-score) [14]: -0.141
- glycan array binding signal (z-score) [15]: -0.546
- glycan array binding signal (z-score) (Gal(b1-4)GlcNAc(b1-2)Man): -0.311
- glycan array binding signal (z-score) [16]: 0.114
- glycan array binding signal (z-score) [17]: 4.03
- glycan array binding signal (z-score) [18]: 5.09
- glycan array binding signal (z-score) [19]: 4.13
- glycan array binding signal (z-score) [20]: 6.18
- glycan array binding signal (z-score) [21]: 5.28
- glycan array binding signal (z-score) [22]: 3.58
- glycan array binding signal (z-score) [23]: 5.63
